# High-throughput results from PubChem.
# Mcl1 Noxa PPI – Mcl-1/Noxa interaction inhibition; inhibition, % at 21.7 µM; AID 1022; actives 1.5% (n = 220,000); TR-FRET Mcl-1/Noxa peptide binding, 2 h;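 active = compounds that cut the protein-peptide binding signal by more than 50% relative to plate controls in a single-dose test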;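 note: His-tagged Mcl-1 with rhodamine Noxa BH3 peptide and terbium anti-His antibody; 0% = Mcl-1 plus Noxa peptide wells and 100% = peptide-only wells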
# NCF1 inh – blocks human p47phox regulatory protein of NADPH oxidases; actives 0.53% (n = 220,000); inhibition, % at 24.7 µM; p47phox/p22phox peptide binding, fluorescence polarization, 2 h; P14598;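 note: 0% = p47phox with labelled peptide and 100% = labelled peptide alone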
# Target sequence (P14598 whole entry, looked up): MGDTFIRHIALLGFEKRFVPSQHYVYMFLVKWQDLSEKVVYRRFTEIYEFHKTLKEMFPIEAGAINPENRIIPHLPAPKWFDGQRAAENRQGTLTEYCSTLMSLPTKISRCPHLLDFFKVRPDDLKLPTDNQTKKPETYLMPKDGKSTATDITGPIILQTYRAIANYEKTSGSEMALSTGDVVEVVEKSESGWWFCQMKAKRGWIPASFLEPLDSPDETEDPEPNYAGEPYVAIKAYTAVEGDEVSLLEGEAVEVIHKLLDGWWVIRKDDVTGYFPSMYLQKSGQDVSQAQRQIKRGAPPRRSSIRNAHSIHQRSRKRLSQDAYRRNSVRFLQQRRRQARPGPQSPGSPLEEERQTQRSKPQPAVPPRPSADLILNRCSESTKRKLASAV
# eIF4E-4G inh – blocks eIF4E binding to eIF4G. inhibition, % at 21.7 µM. actives 0.37% (n = 220,000). TR-FRET eIF4E-eIF4GI(517-606) binding, 2 h. P63073+Q04637. AID 782;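 note: 0% = full FRET control wells and 100% = background wells lacking eIF4GI fragment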
# Bim-Mcl-1 – inhibitors of Bim-Mcl-1 interaction, human; Q07820; Bead-based flow cytometry, Bim peptide-Mcl-1 binding; inhibition, % at 10 µM; actives 0.1% (n = 190,000); in the data active = inhibition above about 40%;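 note: 0% = no compound tracer wells and 100% = peptide blocker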
# 14-3-3 Bad inh – disrupts binding of bovine 14-3-3 zeta to phospho-Bad peptide | P63103 | TR-FRET 14-3-3zeta/Dy647-pBad peptide displacement, 1 h | inhibition, % at 21.7 µM | actives 0.71% (n = 220,000) | AID 781;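 active = inhibition above about 70%, limit read from the data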;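 note: 0% = full 14-3-3 plus peptide FRET controls and 100% = background without 14-3-3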
# Mcl1-Bid inh – disrupts binding of human Mcl-1 to Bid peptide | TR-FRET Mcl-1/Bid-Dy647 peptide binding, 1536-well | inhibition, % at 21.7 µM | actives 0.97% (n = 220,000) | AID 1021;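 active = compounds that cut the binding signal by more than half at the single screening dose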;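 note: His-tagged Mcl-1 with europium anti-His antibody binding Bid BH3 peptide; 0% = Mcl-1 plus peptide wells and 100% = peptide-only wells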
# Starred values were filed as active, the others as inactive; . = no result shown; [ ] = remark or other dose. Shown are actives, neighbours in structure and some others; about 3.3% of the full set was active somewhere.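 Rule for the calls, unless noted: active = inhibition above about 30% (limit read from the data); inactive = the rest.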
SMILES,Mcl1 Noxa PPI,NCF1 inh,eIF4E-4G inh,Bim-Mcl-1,14-3-3 Bad inh,Mcl1-Bid inh
CC(NC(=O)Nc1ccc([N+](=O)[O-])cc1)C(c1cccs1)N1CCCC1 (centres undefined),7,-9,6,-3,-12,-1
CCOc1nc(NCCO)nc(Nc2cc(Cl)ccc2OC)n1,13,-14,1,1,-11,-23
COC(=O)c1ccc(CSc2nnc(NCc3ccccc3)s2)o1,3,1,-10,-3,-10,-8
N#CCCC(CCC#N)C1=NCCc2ccccc21,-9,-9,1,.,0,-16
C[C@@H](C(=O)Nc1nc2ccc(F)cc2s1)N1C(=O)C2CC=CCC2C1=O (some centres undefined),-8,-4,0,-2,-5,95*
O=C(Nc1ccc(N2CCCCCC2)cc1)c1ccccc1Cl,52*,2,15,-2,11,-60
Cc1cc(-c2ccccc2)c2c(=O)[nH][nH]c2n1,-2,-9,9,1,0,-64
CCOc1cc(S(=O)(=O)Nc2ccccn2)ccc1F,-11,-3,2,50*,46,-3
Cc1ccc(S(=O)(=O)N2CCC(C(=O)NNC(=O)c3ccc(F)cc3)CC2)cc1,13,3,-1,-8,-9,-10
O=C(Nc1cc(C(F)(F)F)ccc1N1CCOCC1)c1ccc2ccccc2n1,68*,-4,2,-6,8,-21
O=C(Cc1cccs1)Nc1nc2c(ccc3ccccc32)s1,10,-21,5,-3,13,-11
C[n+]1cccc2ccc3c(c21)OC(N)=C(C#N)C3c1ccccc1 (centres undefined),8,13,94*,.,0,-35
CCOC(=O)c1c(C)n(C)c2ccc(OC)c(NC(=O)CCN3CCC(Cc4ccccc4)CC3)c12,19,2,6,.,0,-17
CCc1ccc(OCC(=O)N/N=C(\C)c2ccc3c(c2)OCCO3)cc1,1,-15,-3,-1,-5,-15
COCC(O)CSc1nc(C)[nH]c1[N+](=O)[O-] (centres undefined),26,-7,6,0,-11,87*
COc1ccccc1/C=C1/SC(=O)N(CCC(=O)Nc2ccc(S(=O)(=O)Nc3nccs3)cc2)C1=O,78*,-48,8,-4,-2,-135
O=C1CC(C2CCCO2)C(=O)N1c1ccc(Cl)c(Cl)c1 (centres undefined),6,-11,0,-2,-6,-2
CSC1=N/C(=C\c2ccccc2F)C(=O)S1,92*,-6,-7,1,-11,100*
Cc1cc(C(=O)O)ccc1-n1c(C)cc(C=C2C(=O)c3ccccc3C2=O)c1C,30,-18,6,0,3,-40
O=C(Nc1cc(C(F)(F)F)ccc1N1CCOCC1)c1ccccc1F,0,-3,2,-2,73*,-20
CCCS(=O)(=O)N1CCN(CC2CC=CCC2)CC1 (centres undefined),16,-11,6,-1,73*,29
CC1CCCN(C(=O)CSc2nnc(-c3ccc(S(=O)(=O)N4CCOCC4)cc3)n2C)C1 (centres undefined),1,1,-6,0,85*[fluorescence artefact?],-2
O=[N+]([O-])c1cc(Br)c(OCc2nnc(-c3ccccc3)o2)c(Br)c1,-9,-10,-4,-2,-7,-17
Cc1ccc(Cn2nnnc2CN2CCC(NC(=O)C(C)(C)C)CC2)cc1,5,1,4,0,-10,-6
Cc1sc(NC(=O)Cn2nc(C(F)(F)F)cc2C)c(C(=O)OC(C)C)c1C,-7,-44,31*,-4,-10,-42
SMILES,Mcl1 Noxa PPI,NCF1 inh,eIF4E-4G inh,Bim-Mcl-1,14-3-3 Bad inh,Mcl1-Bid inh
Cc1ccc(OCC(=O)NC(=S)Nc2cccc(NC(=O)c3ccc(Cl)cc3Cl)c2)cc1,8,-9,-3,-4,-2,63*
COc1ccc(NS(=O)(=O)c2cccc3cccnc23)cc1,6,-6,1,-5,1,-6
O=C(/C=C/c1cn(-c2ccccc2)nc1-c1cccnc1)NCCN1CCOCC1,-5,0,-4,0,85*,-20
COc1cc(/C=C2\SC(=Nc3ccc(O)cc3)NC2=O)cc(OC)c1OC,10,-15,-3,.,-1,-3
O=C(c1ccccc1)c1ccc(OCCCN2CCCC2)cc1,21,-14,2,0,21,24
CCN(CC)S(=O)(=O)c1ccc(C(=O)NNc2nc(-c3ccccc3)c3cc(Br)ccc3n2)cc1,-17,-8,0,0,7,-36
O=C1c2cccc3c(O)ccc(c23)C(=O)N1Cc1ccccc1,-129,37*,3,.,-20,1
C#CCCOC(=O)N1C2=NC(C(=O)OC)=C(C(=O)OC)[C@@H]3N(Cc4ccccc4)c4ccccc4[C@]23C[C@H]1C(=O)OC,9,-14,0,.,1,-32
CCOCCn1c(CN2CCc3ccccc3C2)nc2c1c(=O)n(C)c(=O)n2C,25,-12,-1,.,-18,-4
Cc1c(C#N)c(O)n(C)c(=O)c1N=Nc1ccc(S(N)(=O)=O)cc1,28,-6,2,5,-5,-30
CCn1c(SCc2nc3sc(C(=O)O)c(C)c3c(=O)[nH]2)nc2ccccc21,77*,-41,30,2,54,11
CCOc1ccc(NC(=O)COc2ccc(C(=O)NCCc3ccccc3)cc2)cc1,-22,-6,-1,12,72*[fluorescence artefact?],-14
Cc1ccc2nc(NC(=O)[C@H](C)N3C(=O)C4CC=CCC4C3=O)sc2c1 (some centres undefined),9,-3,3,2,-3,-6
Cc1cc(/C=N/n2c(COc3ccccc3)nc3ccccc3c2=O)c(O)c([N+](=O)[O-])c1,100*,-1,11,0,49,-17
CCCNC(=O)c1ccc2c(=O)c(O)c(-c3cccc(Br)c3)[nH]c2c1,-94,-13,-9,.,-4,-102
Cn1c(=O)oc2cc(S(=O)(=O)N3CCCC(C(=O)NCc4ccc5c(c4)OCO5)C3)ccc21 (centres undefined),21,-118,-2,0,-7,53*
CCCCCC#CCC#CCC#CCC#CCCCC(=O)O,103*,-58,36*,0,89*,100*
CCOC(=O)N1CCc2c(sc3nc4n(c(=O)c23)N=C(c2ccc(OC)cc2)CS4)C1,11,38*,18,.,27,6
CN(Cc1ccccc1)C(=O)COC(=O)/C=C/c1ccco1,6,-6,48*,-3,-15,-24
CCCCOc1ccccc1NC(=O)CC1SC(=NCC)N(CC)C1=O (centres undefined),-3,13,7,-3,76*,-27
CCOC(=O)CNC(=O)N1CCCC(CNS(=O)(=O)Cc2ccccc2)C1 (centres undefined),-6,2,2,1,-6,-2
